Among all 310,000 compounds or so, about 14,000 (4.5%) showed an effect of 50% or more. Effects have a minus sign here. The full list was thinned out, with strong results kept by preference.
Molecular target: human ether-à-go-go-related gene (hERG) potassium channel (human, UniProt Q12809)
Assay: primary screen, population patch clamp on CHO cells stably expressing hERG; higher = less effect of the substance
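Also: peak tail current of the secondary pulse compared with the same well before compound.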

human ether-à-go-go-related gene (hERG) potassium channel, sequence (Q12809 whole entry, looked up): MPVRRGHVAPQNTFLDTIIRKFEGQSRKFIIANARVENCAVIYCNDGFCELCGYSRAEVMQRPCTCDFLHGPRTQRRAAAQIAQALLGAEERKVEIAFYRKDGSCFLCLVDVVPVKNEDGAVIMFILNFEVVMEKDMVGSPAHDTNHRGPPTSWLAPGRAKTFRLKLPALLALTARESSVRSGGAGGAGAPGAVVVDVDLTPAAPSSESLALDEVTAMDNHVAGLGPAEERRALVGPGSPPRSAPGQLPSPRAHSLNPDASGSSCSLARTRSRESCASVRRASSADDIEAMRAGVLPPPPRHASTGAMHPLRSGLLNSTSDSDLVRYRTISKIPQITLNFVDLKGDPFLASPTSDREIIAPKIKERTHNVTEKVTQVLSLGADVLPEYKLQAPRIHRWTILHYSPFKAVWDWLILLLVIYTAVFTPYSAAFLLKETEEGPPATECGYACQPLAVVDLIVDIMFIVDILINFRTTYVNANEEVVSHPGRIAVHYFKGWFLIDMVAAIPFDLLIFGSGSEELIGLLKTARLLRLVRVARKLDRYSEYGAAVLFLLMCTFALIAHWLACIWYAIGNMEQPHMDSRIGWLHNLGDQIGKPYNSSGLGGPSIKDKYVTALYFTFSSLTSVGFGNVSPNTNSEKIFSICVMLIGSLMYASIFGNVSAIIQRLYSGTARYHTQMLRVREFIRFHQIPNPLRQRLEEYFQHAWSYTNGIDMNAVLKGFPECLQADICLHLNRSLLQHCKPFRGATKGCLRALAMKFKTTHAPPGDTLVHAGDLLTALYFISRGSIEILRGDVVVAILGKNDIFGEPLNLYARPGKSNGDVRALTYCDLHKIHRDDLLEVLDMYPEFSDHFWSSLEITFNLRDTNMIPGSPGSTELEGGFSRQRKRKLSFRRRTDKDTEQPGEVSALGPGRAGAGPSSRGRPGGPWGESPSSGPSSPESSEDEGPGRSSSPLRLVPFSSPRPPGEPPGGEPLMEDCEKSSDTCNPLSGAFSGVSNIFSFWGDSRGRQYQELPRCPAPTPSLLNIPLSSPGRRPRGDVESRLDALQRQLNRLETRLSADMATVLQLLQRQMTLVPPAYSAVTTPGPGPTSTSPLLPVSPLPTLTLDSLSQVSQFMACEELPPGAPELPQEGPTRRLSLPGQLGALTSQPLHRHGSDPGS

| SMILES | hERG current change (%, negative = inhibition) at 10uM |
| --- | --- |
| O=C1[C@@H]2[C@H](C(=O)N1O)[C@H]1C=C[C@@H]2C1 | -5.3% |
| CC(=Nc1ccc2c(c1)nc(CO)n2C)C1=C(O)CC(C)(C)CC1=O | 2.09% |
| C=CCn1cnc2c(sc3nc(C)cc(C)c32)c1=O | -6.75% |
| CCc1noc(C)c1C(=O)N(CCCOC)c1c(N)n(Cc2ccccc2)c(=O)[nH]c1=O | 27.3% |
| O=C(COc1ccccc1)NNc1nc2c(F)cc(F)cc2s1 | -62.6% |
| CCN1CCN(CCC(=O)Nc2ccc(F)c(F)c2)CC1 | -17.1% |
| O=c1ccn(Cc2ccc(F)cc2)c2ccnc(C(F)(F)F)c12 | -25.9% |
| COc1cccc(-c2ccc(NC(=O)C3CCCN(Cc4nccn4C)C3)cc2)c1 (stereo not drawn) | -31.8% |
| COc1cccc(N2CCN(C3CC(=O)N(c4cccc(Cl)c4)C3=O)CC2)c1 (stereo not drawn) | -14.4% |
| CC(C)CC(C(=O)NCC1CCCO1)N(C(=O)Cn1nnc(-c2ccc(F)cc2)n1)c1cccc(C(F)(F)F)c1 (stereo not drawn) | -0.701% |
| COc1cccc(N(CC(=O)NCc2ccco2)C(=O)CCC(=O)Nc2nccs2)c1 | 1.6% |
| CCOc1ccc(C(=O)NCC(=O)N2CCN(c3ccc(C(F)(F)F)cn3)CC2)cc1 | -7.32% |
| O=C(CCn1c(=O)[nH]c2ccsc2c1=O)N1CCN(c2cccc(Cl)c2)CC1 | -52.3% |
| CN1CCCN(Cc2nc(-c3ccc(Cl)cc3)no2)CC1 | -72.6% |
| CCc1ccc(NC(=O)COC(=O)CCCC2=NS(=O)(=O)c3ccccc3N2)cc1 | -1.3% |
| CCn1cc(CN(C)C(=O)/C=C/c2ccc([N+](=O)[O-])cc2)c(C)n1 | -59.4% |
| O=C(CSc1nc2c(sc3ccccc32)c(=O)n1Cc1ccccc1)NCC1CCCO1 (stereo not drawn) | 16.8% |
| O=C(NCc1ccccn1)c1ccc(Cl)c(S(=O)(=O)N2CCCCC2)c1 | -10.1% |
| CCN(CC)C(=O)COc1ccc(-c2nnc(N3CCCCC3)c3ccccc23)cc1 | -25.4% |
| CCCCc1nc2ccccc2n1Cc1nnc2n1-c1ccccc1SC2 | -63% |
| O=C(CN1CCN(S(=O)(=O)N2CCCCC2)CC1)Nc1cc(Cl)ccc1Cl | 10.7% |
| COc1cccc(NC(=O)CSc2ccc3nnc(-c4cccnc4)n3n2)c1 | -37.5% |
| O=C(c1oc(=O)c2ccccc2c1-c1ccccc1)N1CCC(O)CC1 | -11.6% |
| Clc1ccc(C(c2nnnn2C2CCCC2)N2CCN(Cc3ccncc3)CC2)cc1 (stereo not drawn) | -71.7% |
| O=C(c1cccc(Br)c1)N1CCN(c2cnn(-c3ccccc3)c(=O)c2Cl)CC1 | -47.4% |
| COc1ccc(S(=O)(=O)N2CCN(Cc3c[nH]c4ccccc34)CC2)cc1 | -24.9% |
| CC(=O)C1=C(c2ccccc2)NC(=O)NC1c1ccc(O)c(Cl)c1 (stereo not drawn) | 17.6% |

| SMILES | hERG current change (%, negative = inhibition) at 10uM |
| --- | --- |
| CCC1=C(OC(=O)N(CC)CC)N2C(=O)OC(=NCC(=O)OC)[C@]2(C)[C@H]2C1=CC[C@H]1C(=O)NC(=O)[C@H]12 | -15.5% |
| CC(C)OCCCn1c(=O)c2ccccc2n2c(CCC(=O)NCc3ccccn3)nnc12 | -14.4% |
| Cc1ccc(/C=C2\C(=N)N3N=C(CC(=O)N4CCCCC4)SC3=NC2=O)cc1 | 17.4% |
| Cc1cc(C)c2nc(N3CCN(C(=O)c4ccco4)CC3)sc2c1 | -28.5% |
| Cc1ccc(NC(=O)CCN2CCc3ccccc3C2)cc1.Cl | -60.8% |
| Cc1cccc(-c2onc3ccc(C(=O)/C=C/N(C)C)cc23)c1 | -42% |
| Cc1ccc2c(C)c(C(=O)N3CCN(C4CCS(=O)(=O)C4)CC3)oc2c1C (stereo not drawn) | -4.49% |
| O=C(Cn1nnc2ccccc2c1=O)Nc1cc(C(F)(F)F)ccc1N1CCOCC1 | -14.5% |
| Cn1c(=O)c(C(=O)CN2CCCCCC2)c(N)n(Cc2ccccc2)c1=O | -13.5% |
| O=C(Nc1cc(Cl)ccc1O)c1cc(-c2ccco2)on1 | 8.36% |
| Cn1c(C(=O)N2CCCC(C(=O)NCc3cccs3)C2)cc2sccc21 (stereo not drawn) | -16.1% |
| Cc1cc([N+](=O)[O-])nn1CC(=O)N/N=C/c1ccccc1F | -5.15% |
| COc1ccccc1NNC(=O)C(O)(c1ccccc1OC)c1ccccc1OC | 20.2% |
| CCN1CCN(CCCOc2ccc(Cl)cc2Br)CC1.O=C(O)C(=O)O | -69% |
| Cc1c(C)n(C)c2ccc(C(=O)NCCCN3CCN(c4ccc(F)cc4)CC3)cc12 | -66.6% |
| Cc1cc(Nc2ccc(Br)cc2F)n2nc(C)nc2n1 | -21.5% |
| COc1ccccc1NC(=S)NNC(=O)c1ccccc1 | -1.04% |
| O=C(C1CCC(C(=O)N2CCCCC2)CC1)N1CCCCC1 (stereo not drawn) | 6.09% |
| Cc1ccc(NC(=O)CC2SC(=NCC3CCCO3)NC2=O)cc1Cl (stereo not drawn) | -3.57% |
| C=CCc1cc(Cl)ccc1OCCNCCCOC.O=C(O)C(=O)O | -37.9% |
| O=C(CSc1nnc(-c2ccccc2)n1-c1ccc(Cl)cc1)N/N=C/c1ccco1 | -55% |
| O=C(CN1C(=O)NC(Cc2ccccc2)C1=O)Nc1ccccc1 (stereo not drawn) | 6.7% |
| COc1ccc(NC(=O)[C@H](Cc2c[nH]c3ccccc23)NC(=O)[C@@H]2Cc3ccccc3CN2)cc1 | -36.8% |
| COC(=O)CSc1nn(-c2ccc(F)cc2)c(=S)s1 | -2.71% |
| CN1CCN(C(=O)c2ccc(CS(=O)Cc3ccc(Cl)cc3)o2)CC1 (stereo not drawn) | 13.1% |
| O=C(NCc1ccncc1)/C(=N/O)c1ccccc1 | 18.7% |
| CCN(CC)S(=O)(=O)c1cc(OC)c(C)cc1C | -5.58% |
